Assay results published in article PMC7862700, “An all-to-all approach to the identification of sequence-specific readers for epigenetic DNA modifications on cytosine”.

Assays:
Test in all cases: DAPPL (digital affinity profiling via proximity ligation, sequencing); 10 mM Tris-HCl pH 7.5, 50 mM NaCl, 1 mM DTT, 4% glycerol, room temperature, 30 min; GST-TFs on glutathione beads, 16-mer random dsDNA library, 0.1% formaldehyde crosslink after washing; high values mean tight binding
FLI1 = biological target: T1, FLI1 (Homo sapiens, UniProt Q01543 1-452); details: protein: recombinant; tags: N-terminal GST; dsDNA, one strand shown
T1 sequence: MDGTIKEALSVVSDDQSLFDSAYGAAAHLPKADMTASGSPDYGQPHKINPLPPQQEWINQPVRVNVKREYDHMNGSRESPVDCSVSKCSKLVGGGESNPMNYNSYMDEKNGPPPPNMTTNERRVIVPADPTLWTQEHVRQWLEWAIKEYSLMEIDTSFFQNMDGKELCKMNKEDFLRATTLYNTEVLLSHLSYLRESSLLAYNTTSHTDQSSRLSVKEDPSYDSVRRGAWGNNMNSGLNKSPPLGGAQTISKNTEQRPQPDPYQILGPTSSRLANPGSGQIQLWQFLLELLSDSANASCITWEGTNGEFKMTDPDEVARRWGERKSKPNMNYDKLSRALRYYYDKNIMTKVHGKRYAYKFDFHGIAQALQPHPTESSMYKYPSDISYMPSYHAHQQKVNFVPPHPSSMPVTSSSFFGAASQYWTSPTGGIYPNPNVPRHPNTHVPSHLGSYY
How it was run: (§1)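 GST fusions of human transcription factors were expressed in yeast and captured with glutathione beads. Once given DNA barcodes and pooled alongside a tag-only sample, they were incubated for 30 min at room temperature with 200 nmole of a random double-stranded 16-mer DNA library in Tris/NaCl/DTT/glycerol buffer, then washed, crosslinked (0.1% formaldehyde), proximity-ligated, PCR-amplified and sequenced on an Illumina NextSeq500. The binding signal of each hexamer is its read frequency for a factor divided by its frequency for the tag-only sample.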

ELK1 = biological target: T2, ELK1 (Homo sapiens, UniProt P19419 1-428); details: protein: recombinant; tags: N-terminal GST; dsDNA, one strand shown
T2 sequence: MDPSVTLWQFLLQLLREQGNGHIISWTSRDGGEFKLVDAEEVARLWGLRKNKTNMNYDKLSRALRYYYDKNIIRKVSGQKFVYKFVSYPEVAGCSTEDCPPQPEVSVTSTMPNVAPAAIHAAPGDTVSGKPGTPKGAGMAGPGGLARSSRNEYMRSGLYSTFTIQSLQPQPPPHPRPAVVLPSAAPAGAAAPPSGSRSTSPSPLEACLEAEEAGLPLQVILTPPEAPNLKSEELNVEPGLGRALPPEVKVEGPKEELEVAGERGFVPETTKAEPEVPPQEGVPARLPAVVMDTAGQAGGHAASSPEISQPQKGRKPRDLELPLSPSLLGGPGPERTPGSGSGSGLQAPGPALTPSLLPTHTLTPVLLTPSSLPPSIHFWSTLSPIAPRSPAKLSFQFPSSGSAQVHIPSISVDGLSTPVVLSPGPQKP
How it was run: as §1

GABPA = biological target: T3, GABPA (Homo sapiens, UniProt Q06546 1-454); details: protein: recombinant; tags: N-terminal GST; dsDNA, one strand shown
T3 sequence: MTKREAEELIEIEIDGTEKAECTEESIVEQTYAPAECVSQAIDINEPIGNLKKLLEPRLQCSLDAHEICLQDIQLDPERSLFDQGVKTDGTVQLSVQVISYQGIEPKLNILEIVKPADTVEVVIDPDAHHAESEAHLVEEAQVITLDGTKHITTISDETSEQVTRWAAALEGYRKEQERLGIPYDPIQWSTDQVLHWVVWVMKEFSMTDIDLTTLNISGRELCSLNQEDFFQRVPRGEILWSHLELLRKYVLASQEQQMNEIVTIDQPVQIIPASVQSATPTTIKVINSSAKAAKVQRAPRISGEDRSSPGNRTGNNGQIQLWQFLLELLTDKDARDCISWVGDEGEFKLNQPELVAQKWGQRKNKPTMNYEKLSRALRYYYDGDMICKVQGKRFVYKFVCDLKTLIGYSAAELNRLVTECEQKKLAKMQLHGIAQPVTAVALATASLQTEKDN
How it was run: as §1

ERG = biological target: T4, ERG (Homo sapiens, UniProt P11308 1-479); details: protein: recombinant; tags: N-terminal GST; dsDNA, one strand shown
T4 sequence: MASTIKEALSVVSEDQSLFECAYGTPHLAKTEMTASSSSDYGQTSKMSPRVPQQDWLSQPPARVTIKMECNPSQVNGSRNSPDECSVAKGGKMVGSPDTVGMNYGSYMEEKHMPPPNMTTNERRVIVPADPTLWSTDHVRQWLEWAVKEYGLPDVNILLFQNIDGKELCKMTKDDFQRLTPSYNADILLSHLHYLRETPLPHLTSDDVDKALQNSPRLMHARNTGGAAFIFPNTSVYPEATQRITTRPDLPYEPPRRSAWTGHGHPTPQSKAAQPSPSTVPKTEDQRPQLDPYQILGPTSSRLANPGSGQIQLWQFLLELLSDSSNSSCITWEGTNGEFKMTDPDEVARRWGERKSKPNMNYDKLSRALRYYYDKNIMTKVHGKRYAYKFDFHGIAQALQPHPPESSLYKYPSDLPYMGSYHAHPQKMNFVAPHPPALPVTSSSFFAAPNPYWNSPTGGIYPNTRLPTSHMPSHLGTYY
How it was run: as §1

ELF1 = ELF1 (Homo sapiens, UniProt P32519 1-619); details: protein: recombinant; tags: N-terminal GST; dsDNA, one strand shown
How it was run: as §1

EHF = biological target: T5, EHF (Homo sapiens, UniProt Q9NZC4 1-300); details: protein: recombinant; tags: N-terminal GST; dsDNA, one strand shown
T5 sequence: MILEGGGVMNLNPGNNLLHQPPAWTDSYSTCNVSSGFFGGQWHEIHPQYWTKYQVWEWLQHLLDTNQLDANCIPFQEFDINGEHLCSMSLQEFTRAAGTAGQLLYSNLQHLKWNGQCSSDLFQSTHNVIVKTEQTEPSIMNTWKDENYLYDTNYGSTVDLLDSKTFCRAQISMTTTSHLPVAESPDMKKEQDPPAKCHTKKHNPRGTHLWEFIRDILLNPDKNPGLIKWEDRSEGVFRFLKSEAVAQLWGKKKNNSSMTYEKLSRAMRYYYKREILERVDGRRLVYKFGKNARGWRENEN
How it was run: as §1

SPI1 = SPI1 (Homo sapiens, UniProt P17947 1-270); details: protein: recombinant; tags: N-terminal GST; dsDNA, one strand shown
How it was run: as §1

SPIB = SPIB (Homo sapiens, UniProt Q01892 1-262); details: protein: recombinant; tags: N-terminal GST; dsDNA, one strand shown
How it was run: as §1

ELK3 = biological target: T6, ELK3 (Homo sapiens, UniProt P41970 1-407); details: protein: recombinant; tags: N-terminal GST; dsDNA, one strand shown
T6 sequence: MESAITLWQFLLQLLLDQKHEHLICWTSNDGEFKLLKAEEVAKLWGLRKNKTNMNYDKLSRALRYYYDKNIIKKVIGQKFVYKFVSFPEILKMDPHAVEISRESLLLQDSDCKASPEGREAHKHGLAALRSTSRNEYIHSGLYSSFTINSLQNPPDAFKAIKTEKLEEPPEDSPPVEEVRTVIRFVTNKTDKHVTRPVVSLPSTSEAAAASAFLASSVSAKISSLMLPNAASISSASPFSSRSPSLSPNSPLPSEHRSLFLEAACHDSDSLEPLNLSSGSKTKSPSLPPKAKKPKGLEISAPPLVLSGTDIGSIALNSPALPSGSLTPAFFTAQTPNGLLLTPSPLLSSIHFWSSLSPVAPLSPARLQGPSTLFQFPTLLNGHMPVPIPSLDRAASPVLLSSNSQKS
How it was run: as §1

FEV = biological target: T7, FEV (Homo sapiens, UniProt Q99581 1-238); details: protein: recombinant; tags: N-terminal GST; dsDNA, one strand shown
T7 sequence: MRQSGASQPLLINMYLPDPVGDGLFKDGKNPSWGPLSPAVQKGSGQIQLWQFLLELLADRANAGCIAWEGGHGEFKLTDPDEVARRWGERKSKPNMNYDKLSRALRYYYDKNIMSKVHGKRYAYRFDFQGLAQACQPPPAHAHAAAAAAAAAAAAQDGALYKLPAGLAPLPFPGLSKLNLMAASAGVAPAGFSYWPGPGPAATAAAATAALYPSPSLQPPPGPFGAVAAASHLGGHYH
How it was run: as §1

ETV5 = ETV5 (Homo sapiens, UniProt P41161 1-510); details: protein: recombinant; tags: N-terminal GST; dsDNA, one strand shown
How it was run: as §1

HSF1 = HSF1 (Homo sapiens, UniProt Q00613 1-529); details: protein: recombinant; tags: N-terminal GST; chain copies: 3; dsDNA, one strand shown
How it was run: as §1

SPIC = biological target: T8, SPIC (Homo sapiens, UniProt Q8N5J4 1-248); details: protein: recombinant; tags: N-terminal GST; dsDNA, one strand shown
T8 sequence: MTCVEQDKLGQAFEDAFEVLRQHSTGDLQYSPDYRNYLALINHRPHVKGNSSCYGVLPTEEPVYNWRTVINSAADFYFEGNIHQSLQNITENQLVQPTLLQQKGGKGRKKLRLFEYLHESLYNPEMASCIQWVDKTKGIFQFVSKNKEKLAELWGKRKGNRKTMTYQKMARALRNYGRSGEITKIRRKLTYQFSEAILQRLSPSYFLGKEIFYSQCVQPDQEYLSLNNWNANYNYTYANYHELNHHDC
How it was run: as §1

ELF4 = ELF4 (Homo sapiens, UniProt Q99607 1-663); details: protein: recombinant; tags: N-terminal GST; dsDNA, one strand shown
How it was run: as §1

ELK4 = biological target: T9, ELK4 (Homo sapiens, UniProt P28324-2 1-405); details: protein: recombinant; tags: N-terminal GST; dsDNA, one strand shown
T9 sequence: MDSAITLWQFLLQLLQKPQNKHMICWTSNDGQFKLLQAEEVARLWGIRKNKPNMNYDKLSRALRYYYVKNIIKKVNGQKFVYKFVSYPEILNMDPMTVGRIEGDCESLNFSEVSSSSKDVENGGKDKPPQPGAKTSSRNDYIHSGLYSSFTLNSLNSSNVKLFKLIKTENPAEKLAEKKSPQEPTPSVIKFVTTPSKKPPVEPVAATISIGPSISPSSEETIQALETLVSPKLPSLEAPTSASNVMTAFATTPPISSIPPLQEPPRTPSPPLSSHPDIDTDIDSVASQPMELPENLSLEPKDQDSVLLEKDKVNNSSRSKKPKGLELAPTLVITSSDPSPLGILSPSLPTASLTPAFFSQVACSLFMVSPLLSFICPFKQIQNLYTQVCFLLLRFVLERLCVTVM
How it was run: as §1

ETV2 = biological target: T10, ETV2 (Homo sapiens, UniProt O00321 1-342); details: protein: recombinant; tags: N-terminal GST; dsDNA, one strand shown
T10 sequence: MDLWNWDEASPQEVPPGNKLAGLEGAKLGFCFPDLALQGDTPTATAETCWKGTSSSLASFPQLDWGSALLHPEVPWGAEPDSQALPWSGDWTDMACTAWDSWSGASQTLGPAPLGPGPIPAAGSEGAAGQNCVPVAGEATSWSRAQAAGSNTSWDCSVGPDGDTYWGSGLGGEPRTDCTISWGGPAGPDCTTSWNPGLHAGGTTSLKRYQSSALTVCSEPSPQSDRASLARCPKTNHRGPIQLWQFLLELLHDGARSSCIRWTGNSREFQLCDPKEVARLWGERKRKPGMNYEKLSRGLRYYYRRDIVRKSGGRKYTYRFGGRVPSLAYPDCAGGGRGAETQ
How it was run: as §1

ELF3 = biological target: T11, ELF3 (Homo sapiens, UniProt P78545 1-371); details: protein: recombinant; tags: N-terminal GST; dsDNA, one strand shown
T11 sequence: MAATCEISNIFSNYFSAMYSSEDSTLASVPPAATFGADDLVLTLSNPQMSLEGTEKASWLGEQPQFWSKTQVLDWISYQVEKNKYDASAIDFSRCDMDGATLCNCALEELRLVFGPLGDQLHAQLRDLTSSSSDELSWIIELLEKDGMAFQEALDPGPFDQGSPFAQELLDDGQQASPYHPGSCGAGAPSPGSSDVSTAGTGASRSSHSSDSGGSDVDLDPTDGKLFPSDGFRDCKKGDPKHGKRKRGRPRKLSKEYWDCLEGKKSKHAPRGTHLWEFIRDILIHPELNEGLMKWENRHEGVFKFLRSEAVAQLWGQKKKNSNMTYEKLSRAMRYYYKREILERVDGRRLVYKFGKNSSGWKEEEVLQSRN
How it was run: as §1

CRX = CRX (Homo sapiens, UniProt O43186 1-299); details: protein: recombinant; tags: N-terminal GST; dsDNA, one strand shown
How it was run: as §1

ETV1 = ETV1 (Homo sapiens, UniProt P50549 1-477); details: protein: recombinant; tags: N-terminal GST; dsDNA, one strand shown
How it was run: as §1

Chain of ELF4 (Q99607 whole entry): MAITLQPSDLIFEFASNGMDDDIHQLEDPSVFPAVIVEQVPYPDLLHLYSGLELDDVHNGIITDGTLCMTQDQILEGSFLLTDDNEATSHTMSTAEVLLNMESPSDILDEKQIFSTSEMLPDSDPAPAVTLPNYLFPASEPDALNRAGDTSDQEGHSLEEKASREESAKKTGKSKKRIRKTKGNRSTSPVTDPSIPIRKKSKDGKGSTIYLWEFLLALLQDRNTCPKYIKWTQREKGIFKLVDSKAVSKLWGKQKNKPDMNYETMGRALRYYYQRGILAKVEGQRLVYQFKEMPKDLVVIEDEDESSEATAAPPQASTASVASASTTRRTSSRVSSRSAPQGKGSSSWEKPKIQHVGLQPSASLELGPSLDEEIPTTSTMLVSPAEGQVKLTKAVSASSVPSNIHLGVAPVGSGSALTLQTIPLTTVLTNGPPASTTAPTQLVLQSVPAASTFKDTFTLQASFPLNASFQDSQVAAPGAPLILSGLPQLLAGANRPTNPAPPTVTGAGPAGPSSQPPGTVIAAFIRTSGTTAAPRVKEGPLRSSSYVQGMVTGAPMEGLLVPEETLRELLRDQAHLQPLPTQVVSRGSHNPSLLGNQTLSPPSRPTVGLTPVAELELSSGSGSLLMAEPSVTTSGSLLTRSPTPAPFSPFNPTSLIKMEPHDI
Chain of ETV1 (P50549 whole entry): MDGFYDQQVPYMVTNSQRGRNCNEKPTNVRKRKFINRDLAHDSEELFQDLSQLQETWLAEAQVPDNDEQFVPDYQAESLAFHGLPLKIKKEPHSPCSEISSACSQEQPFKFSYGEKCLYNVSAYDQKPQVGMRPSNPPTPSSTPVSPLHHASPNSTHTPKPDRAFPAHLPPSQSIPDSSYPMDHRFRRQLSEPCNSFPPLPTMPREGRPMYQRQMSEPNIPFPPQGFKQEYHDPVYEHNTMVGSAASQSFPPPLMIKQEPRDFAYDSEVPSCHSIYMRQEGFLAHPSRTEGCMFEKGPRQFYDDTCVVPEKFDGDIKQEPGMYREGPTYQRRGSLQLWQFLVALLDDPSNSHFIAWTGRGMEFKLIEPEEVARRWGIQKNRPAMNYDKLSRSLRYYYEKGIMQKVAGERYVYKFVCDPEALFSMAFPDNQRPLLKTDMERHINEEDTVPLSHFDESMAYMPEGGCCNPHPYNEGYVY
Chain of ETV5 (P41161 whole entry): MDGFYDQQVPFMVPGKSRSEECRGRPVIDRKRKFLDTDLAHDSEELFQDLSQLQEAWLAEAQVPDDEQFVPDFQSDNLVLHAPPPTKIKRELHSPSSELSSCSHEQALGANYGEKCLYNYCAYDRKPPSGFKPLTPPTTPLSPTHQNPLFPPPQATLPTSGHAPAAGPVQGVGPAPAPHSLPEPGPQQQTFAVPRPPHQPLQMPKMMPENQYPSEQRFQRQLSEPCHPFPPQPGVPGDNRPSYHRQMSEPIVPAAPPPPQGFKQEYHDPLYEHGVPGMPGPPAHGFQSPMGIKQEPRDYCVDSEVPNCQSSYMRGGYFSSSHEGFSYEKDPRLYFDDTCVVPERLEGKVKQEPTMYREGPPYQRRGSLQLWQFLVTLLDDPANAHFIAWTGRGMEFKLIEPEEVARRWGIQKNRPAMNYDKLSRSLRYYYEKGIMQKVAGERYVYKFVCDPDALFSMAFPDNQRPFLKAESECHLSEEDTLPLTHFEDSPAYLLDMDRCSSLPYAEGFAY
Chain of CRX (O43186 whole entry): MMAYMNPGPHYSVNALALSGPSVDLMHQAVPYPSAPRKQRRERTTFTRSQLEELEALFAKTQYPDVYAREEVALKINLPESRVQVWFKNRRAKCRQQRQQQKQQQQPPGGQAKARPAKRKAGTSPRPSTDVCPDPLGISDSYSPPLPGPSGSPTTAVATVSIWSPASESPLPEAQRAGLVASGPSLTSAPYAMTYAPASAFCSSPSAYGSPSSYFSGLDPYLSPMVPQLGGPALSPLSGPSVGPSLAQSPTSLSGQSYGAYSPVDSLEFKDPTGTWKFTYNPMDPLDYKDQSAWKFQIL
Chain of HSF1 (Q00613 whole entry): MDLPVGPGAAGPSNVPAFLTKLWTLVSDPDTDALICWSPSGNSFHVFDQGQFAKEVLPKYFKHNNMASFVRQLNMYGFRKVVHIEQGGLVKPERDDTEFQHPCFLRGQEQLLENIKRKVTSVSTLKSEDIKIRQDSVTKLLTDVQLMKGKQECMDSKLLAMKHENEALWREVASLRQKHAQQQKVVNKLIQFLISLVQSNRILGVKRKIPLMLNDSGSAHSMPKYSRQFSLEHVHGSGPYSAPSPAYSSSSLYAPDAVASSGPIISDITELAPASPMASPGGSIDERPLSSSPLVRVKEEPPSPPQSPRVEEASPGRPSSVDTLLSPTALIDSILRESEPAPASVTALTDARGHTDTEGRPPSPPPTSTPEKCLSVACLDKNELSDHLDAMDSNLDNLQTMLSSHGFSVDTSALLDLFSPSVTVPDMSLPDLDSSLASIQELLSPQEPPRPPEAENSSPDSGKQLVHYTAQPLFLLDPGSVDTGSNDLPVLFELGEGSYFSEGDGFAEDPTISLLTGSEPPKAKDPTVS
Chain of SPIB (Q01892 whole entry): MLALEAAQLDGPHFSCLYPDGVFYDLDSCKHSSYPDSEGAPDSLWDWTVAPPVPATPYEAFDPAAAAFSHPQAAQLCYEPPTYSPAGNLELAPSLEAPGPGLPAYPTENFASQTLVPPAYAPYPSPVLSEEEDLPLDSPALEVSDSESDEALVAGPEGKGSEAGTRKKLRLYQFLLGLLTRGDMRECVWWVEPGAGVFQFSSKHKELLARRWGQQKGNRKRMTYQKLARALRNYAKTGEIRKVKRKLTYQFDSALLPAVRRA
Chain of ELF1 (P32519 whole entry): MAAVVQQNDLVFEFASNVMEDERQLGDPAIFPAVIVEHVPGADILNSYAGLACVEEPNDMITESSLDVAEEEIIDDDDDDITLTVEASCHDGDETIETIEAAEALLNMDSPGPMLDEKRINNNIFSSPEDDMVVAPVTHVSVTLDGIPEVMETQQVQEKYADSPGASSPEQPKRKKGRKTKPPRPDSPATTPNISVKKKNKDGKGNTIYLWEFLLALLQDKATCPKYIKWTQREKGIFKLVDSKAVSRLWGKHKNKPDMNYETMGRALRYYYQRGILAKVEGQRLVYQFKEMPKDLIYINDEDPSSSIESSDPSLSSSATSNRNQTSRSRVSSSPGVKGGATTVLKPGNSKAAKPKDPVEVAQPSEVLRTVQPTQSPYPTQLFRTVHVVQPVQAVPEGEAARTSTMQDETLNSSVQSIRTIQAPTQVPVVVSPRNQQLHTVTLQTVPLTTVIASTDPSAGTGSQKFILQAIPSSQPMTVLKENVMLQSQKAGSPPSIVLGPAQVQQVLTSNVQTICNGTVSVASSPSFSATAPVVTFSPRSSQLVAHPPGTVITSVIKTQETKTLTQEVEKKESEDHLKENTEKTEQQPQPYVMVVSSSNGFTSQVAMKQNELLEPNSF

## TTACAT
FLI1
  binding signal: 1.3 fold enrichment (6-mer frequency, TF over GST control)
ELK1
  binding signal: 1.27 fold enrichment (6-mer frequency, TF over GST control)
GABPA
  binding signal: 1.38 fold enrichment (6-mer frequency, TF over GST control)
ERG
  binding signal: 1.31 fold enrichment (6-mer frequency, TF over GST control)
ELF1
  binding signal: 1.31 fold enrichment (6-mer frequency, TF over GST control)
EHF
  binding signal: 1.43 fold enrichment (6-mer frequency, TF over GST control)
SPI1
  binding signal: 1.3 fold enrichment (6-mer frequency, TF over GST control)
SPIB
  binding signal: 1.3 fold enrichment (6-mer frequency, TF over GST control)
ELK3
  binding signal: 1.36 fold enrichment (6-mer frequency, TF over GST control)
FEV
  binding signal: 1.3 fold enrichment (6-mer frequency, TF over GST control)
ETV5
  binding signal: 1.31 fold enrichment (6-mer frequency, TF over GST control)
HSF1
  binding signal: 1.45 fold enrichment (6-mer frequency, TF over GST control)
SPIC
  binding signal: 1.34 fold enrichment (6-mer frequency, TF over GST control)
ELF4
  binding signal: 1.34 fold enrichment (6-mer frequency, TF over GST control)
ELK4
  binding signal: 1.34 fold enrichment (6-mer frequency, TF over GST control)
ETV2
  binding signal: 1.43 fold enrichment (6-mer frequency, TF over GST control)
ELF3
  binding signal: 1.4 fold enrichment (6-mer frequency, TF over GST control)
CRX
  binding signal: 1.81 fold enrichment (6-mer frequency, TF over GST control)
ETV1
  binding signal: 1.39 fold enrichment (6-mer frequency, TF over GST control)
